ChEMBL document CHEMBL3433997, “St. Jude Leishmania screening dataset” (2016)

What was measured:
Assay type in all cases: functional
[1] = target: Solute carrier family 2, facilitated glucose transporter member 1 (Homo sapiens) (UniProt P11166); test: ST_JUDE_LEISH: Cytotoxicity at 2uM final concentration against transgenic Leishmania Mexicana promastigotes LmGLUT1 that are glucose transport deficient and complemented with the human glucose transporter GLUT1. Activity is measured by DNA content using SYBR green in vitro
Chain of Solute carrier family 2, facilitated glucose transporter member 1 (Homo sapiens) (P11166 whole entry): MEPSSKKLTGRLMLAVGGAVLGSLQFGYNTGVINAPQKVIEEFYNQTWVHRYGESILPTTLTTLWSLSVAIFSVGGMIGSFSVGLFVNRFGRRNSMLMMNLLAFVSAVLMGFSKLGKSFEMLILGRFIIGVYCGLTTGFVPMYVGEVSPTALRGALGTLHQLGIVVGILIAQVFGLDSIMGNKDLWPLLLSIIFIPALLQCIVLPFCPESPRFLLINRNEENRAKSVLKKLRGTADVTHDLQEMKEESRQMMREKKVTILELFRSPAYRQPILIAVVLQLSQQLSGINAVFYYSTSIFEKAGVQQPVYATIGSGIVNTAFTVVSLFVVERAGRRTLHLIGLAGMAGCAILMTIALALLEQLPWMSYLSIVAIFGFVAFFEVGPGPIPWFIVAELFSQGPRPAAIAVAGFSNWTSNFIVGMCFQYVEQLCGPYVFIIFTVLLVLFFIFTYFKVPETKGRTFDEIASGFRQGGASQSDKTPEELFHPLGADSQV

[2] = target: Hexose transporter 1 (Plasmodium falciparum) (UniProt O97467); test: ST_JUDE_LEISH: Cytotoxicity at 2uM final concentration against transgenic Leishmania Mexicana promastigotes LmPfHT that are glucose transport deficient and complemented with the Plasmodium falciparum hexose transporter. Activity is measured by DNA content using SYBR green in vitro
[3] = target: Glucose transporter (Leishmania mexicana) (UniProt O61059); test: ST_JUDE_LEISH: Cytotoxicity at 2uM final concentration against transgenic Leishmania Mexicana promastigotes LmGT2 that are glucose transport deficient and complemented with the L. Mexicana glucose transporter 2. Activity is measured by DNA content using SYBR green in vitro

Row | SMILES | inhibition [1] | inhibition [2] | inhibition [3]
1 | CNc1nc(N/N=C/c2cc3c(cc2[N+](=O)[O-])OCO3)nc(Nc2cccc(C(F)(F)F)c2)n1 | 6.24% | 5.94% | 2.16%
2 | Cc1cccc2nc(-c3cccc(-c4ccc(C(=O)NCc5ccccc5S(C)(=O)=O)cc4)c3)[nH]c12 | 4.92% | 3.13% | 2.53%
3 | O=S(=O)(c1ccc2cc[nH]c2c1)N1CCC[C@@H]1CCN1CCC(c2c[nH]c3cnccc23)CC1 | 3.4% | 2.78% | 2.1%
4 | COC(=O)[C@@H](NC(=O)[C@H](Cc1ccc(OC)c(OC)c1)Nc1ccc(C#N)c2ccccc12)c1ccc(O)cc1 | 10.1% | 16.6% | 6.41%
5 | COC(=O)Nc1cc(C(F)(F)F)ccc1N1CCCC(NS(=O)(=O)c2ccc(C(C)(C)C)cc2)C1 (stereo unspecified) | 10% | 12.2% | 7.77%
6 | O=C(Nc1ccc(-c2csc(-c3nc4ccccc4[nH]3)c2)cc1)Nc1ccsc1 | 1.71% | 0.76% | 0.44%
7 | CC(C)(C)c1ccc(S(=O)(=O)Nc2ccccc2Cn2nc(N3CCNCC3)ccc2=O)cc1 | 8.03% | 7.83% | 8.79%
8 | CCCOc1cccc(C(=O)N[C@@H](Cc2ccccc2)[C@H](O)CNCc2cccc(OC)c2)c1 | 0.22% | 0.92% | -3.25%
9 | COc1ccc(S(=O)(=O)N2CCOCC2)cc1NC(=O)c1cc2ccccc2o1 | 2.09% | 3.19% | 1.69%
10 | CCn1ncc(Cl)c1CN(C)S(=O)(=O)c1ccc2ccccc2c1 | 5.72% | 6.41% | 6.31%
11 | CCN(CC)CCCCCNc1c2ccc(Cl)cc2nc2ccc(OC)cc12 | 2.17% | 1.26% | 1.52%
12 | CCCCCC(C)N/C(=N/c1ccccc1Br)Nc1ccc(C#N)cc1O (stereo unspecified) | 2.35% | 1.33% | 0.92%
